Test results: PubChem BioAssay
The source made the active and inactive calls.

Legend:
[1] = system: PRMT1 (protein arginine N-methyltransferase 1); assay: small molecules binding arginine methyltransferase PRMT1 – biochemical, small-molecule microarray, 635 nm fluorescence, primary screen (AID 1088); conditions: higher = more signal;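 further: binding of Prmt1 protein to compounds spotted on small-molecule microarray slides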
[2] = growth effects on S. cerevisiae YJM789 – YJM789 clinical isolate, OD600, 24 h, basal, primary screen (AID 1089); conditions: higher = more signal, called active from +8 up or from −8 down;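 further: growth of clinical yeast isolate S. cerevisiae YJM 789 seeded 1000 cells per well; test concentration not given here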
[3] = S. pombe growth modifiers, basal conditions – strain 972, OD600, 24 h, no modulator, primary screen (AID 1090);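 further: basal condition with compound alone and no growth modifier present; test concentration not given here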; conditions: S. pombe 972 growth, higher = more signal, called active from +8 up or from −8 down
[4] = budding yeast growth modifiers under rapamycin – strain BY4716, OD600, 96 h, primary screen (AID 1091); further: test concentration not given here; conditions: S. cerevisiae BY4716 + rapamycin, higher = more signal, called active from +8 up or from −8 down
[5] = biological target: Torsin-1A-interacting protein 2 (Homo sapiens) (UniProt Q8NFQ8); assay: small molecules binding lysate-expressed LULL1 – cell lysate, human LULL1 lysate, 635/667 nm fluorescence, primary screen (AID 1092); conditions: small-molecule microarray, hLULL1 lysate binding, 635 nm fluorescence; higher = more signal;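 further: probe is lysate of COS7 cells overexpressing human LULL1; score merges per-feature 667 nm fluorescence with signal-to-noise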
Sequence of Torsin-1A-interacting protein 2 (Homo sapiens) (Q8NFQ8 whole entry, looked up): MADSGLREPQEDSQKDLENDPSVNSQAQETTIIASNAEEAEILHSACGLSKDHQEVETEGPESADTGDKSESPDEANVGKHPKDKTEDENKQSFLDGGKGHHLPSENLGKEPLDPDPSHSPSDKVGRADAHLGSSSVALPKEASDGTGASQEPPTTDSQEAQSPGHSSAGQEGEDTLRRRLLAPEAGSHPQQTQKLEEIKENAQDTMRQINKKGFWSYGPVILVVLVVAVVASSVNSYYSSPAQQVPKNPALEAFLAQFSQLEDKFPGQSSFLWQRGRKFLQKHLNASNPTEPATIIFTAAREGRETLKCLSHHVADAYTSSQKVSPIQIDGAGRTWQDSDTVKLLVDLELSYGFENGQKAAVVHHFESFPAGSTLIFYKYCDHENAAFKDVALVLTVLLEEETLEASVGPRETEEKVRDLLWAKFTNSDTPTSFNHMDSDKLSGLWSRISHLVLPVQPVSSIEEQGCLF

[6] = optical density change of DRC41 E. coli – strain DRC41, OD650, 24 h, E. coli filamentation project, primary screen (AID 1093);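 further: MC1000 strain lacking acrAB efflux and sulA so SOS filamentation is blocked; test concentration not given here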; conditions: E. coli DRC41 growth, higher = more signal, called active from +8 up or from −8 down
[7] = probe aLefty2 binding to arrayed compounds – biochemical, biotinylated probe, 635/667 nm fluorescence, primary screen (AID 1094); conditions: small-molecule microarray, higher = more signal;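 further: score merges spot fluorescence near 667 nm with spot signal-to-noise ratio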
[8] = system: Noggin (protein binding on small-molecule microarray); assay: small molecules binding Noggin protein – biochemical, 635/667 nm fluorescence, primary screen (AID 1095); conditions: 635 nm fluorescence, higher = more signal;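 further: score merges 667 nm feature fluorescence with signal to noise over triplicate slides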
[9] = biological target: Neurogenic locus notch homolog protein 3 (Homo sapiens) (UniProt Q9UM47); assay: small molecules binding NOTCH3 protein – biochemical, 635/667 nm fluorescence, primary screen (AID 1096); conditions: small-molecule microarray, 635 nm fluorescence, higher = more signal
Sequence of Neurogenic locus notch homolog protein 3 (Homo sapiens) (Q9UM47 whole entry, looked up): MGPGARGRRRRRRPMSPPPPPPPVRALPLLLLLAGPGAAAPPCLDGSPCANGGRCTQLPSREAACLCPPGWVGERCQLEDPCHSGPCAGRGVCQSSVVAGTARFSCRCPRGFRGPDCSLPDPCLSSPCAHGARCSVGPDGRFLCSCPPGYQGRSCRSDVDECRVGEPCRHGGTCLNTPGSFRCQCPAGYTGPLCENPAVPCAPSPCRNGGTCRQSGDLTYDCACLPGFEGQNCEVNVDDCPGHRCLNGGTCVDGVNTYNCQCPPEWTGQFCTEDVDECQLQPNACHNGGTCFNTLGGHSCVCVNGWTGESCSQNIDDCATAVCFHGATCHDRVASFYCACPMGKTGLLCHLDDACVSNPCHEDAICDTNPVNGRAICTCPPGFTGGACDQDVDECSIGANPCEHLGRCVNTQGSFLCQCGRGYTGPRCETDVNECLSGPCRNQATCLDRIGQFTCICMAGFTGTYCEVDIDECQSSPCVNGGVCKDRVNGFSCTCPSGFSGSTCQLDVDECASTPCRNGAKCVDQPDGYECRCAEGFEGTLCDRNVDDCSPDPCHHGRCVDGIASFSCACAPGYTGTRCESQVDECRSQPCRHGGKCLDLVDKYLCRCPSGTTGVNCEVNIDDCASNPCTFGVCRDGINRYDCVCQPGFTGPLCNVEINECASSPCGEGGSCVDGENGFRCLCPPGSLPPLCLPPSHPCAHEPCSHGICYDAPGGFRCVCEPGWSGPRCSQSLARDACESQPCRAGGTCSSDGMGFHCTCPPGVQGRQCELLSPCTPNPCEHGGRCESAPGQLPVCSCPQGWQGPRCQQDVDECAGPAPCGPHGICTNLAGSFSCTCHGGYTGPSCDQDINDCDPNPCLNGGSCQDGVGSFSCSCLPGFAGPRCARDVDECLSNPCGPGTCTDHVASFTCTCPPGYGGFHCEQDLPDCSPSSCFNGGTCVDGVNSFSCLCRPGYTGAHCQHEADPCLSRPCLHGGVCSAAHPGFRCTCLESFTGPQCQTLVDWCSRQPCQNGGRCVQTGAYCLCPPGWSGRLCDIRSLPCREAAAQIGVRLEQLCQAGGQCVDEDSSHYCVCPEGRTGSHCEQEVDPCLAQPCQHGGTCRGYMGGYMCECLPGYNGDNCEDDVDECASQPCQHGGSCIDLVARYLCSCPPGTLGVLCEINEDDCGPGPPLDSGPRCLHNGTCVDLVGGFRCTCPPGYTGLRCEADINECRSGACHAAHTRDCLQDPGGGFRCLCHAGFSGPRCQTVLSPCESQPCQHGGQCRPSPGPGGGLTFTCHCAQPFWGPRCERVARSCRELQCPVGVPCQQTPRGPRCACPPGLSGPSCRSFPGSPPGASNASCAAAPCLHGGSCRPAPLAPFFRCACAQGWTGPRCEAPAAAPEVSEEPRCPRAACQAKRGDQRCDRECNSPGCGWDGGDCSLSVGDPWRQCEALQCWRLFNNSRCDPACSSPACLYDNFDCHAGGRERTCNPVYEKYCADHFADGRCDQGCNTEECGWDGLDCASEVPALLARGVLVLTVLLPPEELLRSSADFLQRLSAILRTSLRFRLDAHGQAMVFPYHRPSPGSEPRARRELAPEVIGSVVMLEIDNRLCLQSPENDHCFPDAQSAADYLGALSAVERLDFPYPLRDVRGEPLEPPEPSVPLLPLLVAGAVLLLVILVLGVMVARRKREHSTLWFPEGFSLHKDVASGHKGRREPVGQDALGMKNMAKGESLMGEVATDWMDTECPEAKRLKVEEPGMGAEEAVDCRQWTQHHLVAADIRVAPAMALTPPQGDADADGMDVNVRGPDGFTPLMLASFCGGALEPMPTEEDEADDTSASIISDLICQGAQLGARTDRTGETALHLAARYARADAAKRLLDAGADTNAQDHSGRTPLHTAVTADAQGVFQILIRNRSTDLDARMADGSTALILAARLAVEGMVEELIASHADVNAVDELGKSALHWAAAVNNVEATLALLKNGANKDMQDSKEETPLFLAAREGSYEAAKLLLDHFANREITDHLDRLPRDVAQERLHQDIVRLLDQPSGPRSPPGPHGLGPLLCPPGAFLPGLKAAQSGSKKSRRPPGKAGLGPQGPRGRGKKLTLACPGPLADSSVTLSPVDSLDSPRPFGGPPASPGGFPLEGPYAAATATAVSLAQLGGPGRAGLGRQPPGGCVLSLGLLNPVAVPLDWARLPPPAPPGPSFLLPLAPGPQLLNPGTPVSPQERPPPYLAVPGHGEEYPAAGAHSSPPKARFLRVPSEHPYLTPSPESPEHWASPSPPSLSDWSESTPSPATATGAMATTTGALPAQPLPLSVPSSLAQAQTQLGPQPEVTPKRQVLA

[10] = probe aEGFR binding to arrayed compounds – biochemical, biotinylated probe, 635/667 nm fluorescence, primary screen (AID 1097); conditions: small-molecule microarray, higher = more signal;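 further: probe is a biotinylated anti-EGFR antibody binding compounds printed on slides; score combines fluorescence near 667 nm and signal to noise of each spot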

SMILES	composite z-score [1]	z-score [2]	z-score [3]	z-score [4]	composite z-score [5]	z-score [6]	composite z-score [7]	composite z-score [8]	composite z-score [9]	composite z-score [10]
CC[C@@H]1C=C(C(=O)O)[C@H](c2ccccc2)N1S(=O)(=O)c1ccc([N+](=O)[O-])cc1	0.372	0.308 (inactive)	-0.434 (inactive)	0.632 (inactive)	3.38	-1.86 (inactive)	0.0634	-0.297	0.481	0.0276
CC(=O)NCCCC[C@@H]1NC(=O)[C@@H]2C[C@H](C(=O)NCCCCCNC(=O)CS)[C@H](c3ccc(O)cc3)N2C1=O	0.483	-2.05 (inactive)	-1.83 (inactive)	-1.55 (inactive)	-0.0471	2.99 (inactive)	-0.149	1.11	0.108	-0.212
COC(=O)c1ccc(C#CC(NP(=O)(c2ccccc2)c2ccccc2)c2ccccc2)cc1 (stereo not given)	-0.362	-0.664 (inactive)	-11.5 (active)	1.25 (inactive)	3.14	0.0037 (inactive)	0.594	-0.0434	1.05	0.093
O=C(CS)NCCCCCNC(=O)[C@H]1C[C@H]2C(=O)N3CCC[C@H]3C(=O)N2[C@H]1c1ccc(O)cc1	-0.183	-0.0414 (inactive)	-1.25 (inactive)	0.0236 (inactive)	0.0874	1.62 (inactive)	-0.0961	0.0529	-1.17	-0.184
CO[C@@H]1COC(=O)[C@@H]2CCCN2C(=O)CC=C[C@@H](C)[C@H](OC)COC(=O)[C@@H]2CCCN2C(=O)CC=C[C@H]1C	1.11	-0.0171 (inactive)	-1.05 (inactive)	-0.258 (inactive)	-0.522	1.1 (inactive)	-0.166	1.14	-0.325	-0.0332
C=C(COC)/C(=C/C[C@H](OC(C)=O)c1ccc(OCCO)cc1)c1cnc2ccccc2c1	1.46	1.53 (inactive)	-1.49 (inactive)	1.09 (inactive)	1.05	1.12 (inactive)	0.0707	0.935	1.1	-0.0039
CC(C)NC(=O)[C@@]1(Cc2ccccc2I)c2ccccc2C(=O)N(C2CCCCC2)[C@H]1c1ccc(CO)cc1	1.53	0.401 (inactive)	-2.09 (inactive)	-1.03 (inactive)	3.4	-0.432 (inactive)	0.261	0.128	1.14	0.0861
COc1ccc([Si](C)(C)[C@H]2[C@H](CC(=O)N3Cc4ccccc4C[C@H]3CO)O[C@@]3(C(=O)N(Cc4cccc(N5CCOC5=O)c4)c4ccccc43)[C@@H]2C)cc1	1.34	-0.541 (inactive)	0.319 (inactive)	0.18 (inactive)	0.662	1.4 (inactive)	0.0939	1.22	0.932	-0.0169
C[C@]1(C(=O)NCc2ccccc2)c2ccccc2C(=O)N(Cc2cc(C(F)(F)F)cc(C(F)(F)F)c2)[C@H]1c1ccc(CO)cc1	1.58	-2 (inactive)	-3.22 (inactive)	-2.11 (inactive)	1.51	2.13 (inactive)	0.339	0.583	0.655	0.18
CC1=C([C@H](O)CCc2ccccc2)[C@H](CO)[C@@H]2C(=O)N(Cc3ccccc3)C(=O)[C@@H]2C1	-0.262	-0.466 (inactive)	-1.41 (inactive)	-0.873 (inactive)	-0.2	1.72 (inactive)	0.0769	0.932	0.497	-0.085
CCCC=C(CCC)[C@@H](NS(=O)(=O)c1ccc(-c2ccccc2)cc1)c1ccc(C(=O)OC)cc1	0.266	0.282 (inactive)	-1.51 (inactive)	0.284 (inactive)	1.76	-1.9 (inactive)	-0.119	-0.666	-0.616	-0.059
CCC#CCN(Cc1ccccc1Br)[C@H](/C=C/c1ccccc1)[C@@H](O)Cc1ccccc1	-0.394	0.629 (inactive)	0.266 (inactive)	1.12 (inactive)	1.22	0.567 (inactive)	0.136	-1.78	-1.11	-0.458
NC(=O)NCC#Cc1ccc2c(c1)[C@]1(C(=O)N2)[C@H](C(=O)N2CCCCCCC2)[C@H]2C(=O)O[C@H](c3ccccc3)[C@H](c3ccccc3)N2[C@@H]1c1ccccc1OCCO	1.54	0.305 (inactive)	-3.26 (inactive)	1 (inactive)	4.33	1.82 (inactive)	1.65	1.36	1.05	1.3
C=CCN1C(=O)[C@@]2(O[C@@H](CCn3cc([C@H](O)c4ccccc4)nn3)[C@H]([Si](C)(C)c3ccc(OC)cc3)[C@H]2C)c2cc(N3CCOC3=O)ccc21	1.15	-1.26 (inactive)	-1.88 (inactive)	-0.723 (inactive)	1.8	2.19 (inactive)	-0.0463	-0.0328	0.131	-0.121
